# Screening data deposited in PubChem by National Center for Advancing Translational Sciences (NCATS).
# Sampled rows, rich in hits. Any-hit rate of the full collection: about 6.2%.
# KB-3-1 cytotox: KB-3-1 parental cell cytotoxicity; Potency, µM (doses to about 46.1 µM), actives largely listed as cytotoxic; KB-3-1 viability, CellTiter-Glo ATP luminescence, 72 h; 400,000 compounds, 1.4% hits; AID 1347075; also: % is scaled to controls: 0 for no effect and ±100 for the full control effect; nearly all actives have a fitted effect of over 60% in size
#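 Viability of parental KB-3-1 cells, measured by CellTiter-Glo luminescence, followed a 72 h incubation at 37 °C with pinned compounds in phenol-red-free DMEM containing 10% FBS.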
# ATXN2 expr inh: ATXN2 expression inhibition; 360,000 compounds, 0.72% hits; Potency, µM (highest dose often 57 µM), for inactives: at the top dose activity change, negative = inhibition, most hits filed as inhibitors; HEK-293 ATXN2-luciferase reporter, luminescence, 24 h; AID 1745845; also: % is scaled to controls: 0 for no effect and ±100 for the full control effect; nearly all actives have a fitted effect of over 55% in size
#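 ATXN2-luciferase reporter cells (luciferase flanked by upstream and downstream ATXN2 gene portions) were treated 24 h at 37 °C with compounds at up to 57 uM. SteadyGlo luminescence gave expression; GF-AFC fluorescence gave viability.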
# ATXN viability: cell viability loss in ATXN counter-screen; 400,000 compounds, 0.49% hits; Potency, µM (titrated, usually from 56.7 µM), most hits filed as cytotoxic; S2 cells (HEK-293 line with an ATXN2-luciferase reporter) viability, CellTiter-Fluor protease fluorescence, 24 h; AID 651635; also: nearly all actives have a fitted effect of over 40% in size
# HT1080-NT tox: kills 2HG-producing HT-1080-NT fibrosarcoma cells | Potency, µM (doses to about 46.1 µM), without a hit: top-dose activity, negative = less viability, usual class: cytotoxic | HT-1080-NT fibrosarcoma viability, CellTiter-Glo ATP luminescence, 48 h | 360,000 compounds, 1.6% hits;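 also: NT is the 2HG producing partner of a matched IDH1 knockdown line; 0% = DMSO-treated cells and -100% = media-only wells without cells; nearly all actives have a fitted effect of over 55% in size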
#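 A 48-hour cytotoxicity screen used HT-1080-NT cells plated 2 hours before compound delivery. ATP-based CellTiter-Glo luminescence measured viability, normalized to DMSO and no-cell controls.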
# KB-V1 MDR tox: KB-V1 MDR subline cytotoxicity; 400,000 compounds, 3.4% hits; Potency, µM (top dose mostly 46.1 µM), usual class: cytotoxic; KB-V1 MDR cells viability, CellTiter-Glo, 72 h; also: % is scaled to controls: 0 for no effect and ±100 for the full control effect; nearly all actives have a fitted effect of over 60% in size
#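 KB-V1 MDR subline cells in DMEM (phenol-red free, 10% FBS) exposed to compounds in qHTS concentration series for 72 h at 37 degrees C. Viability read by CellTiter-Glo luminescence; concentration-effect curves fitted after normalization and correction.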
# HT1080 IDH1KD tx: toxicity to HT-1080 IDH1 knockdown cells (counter line) | AID 686971 | HT-1080 IDH1 knockdown viability, ATP luminescence, 48 h | Potency, µM (highest dose often 46.1 µM), without a hit: top-dose activity, negative = toxicity, hits mostly cytotoxic | 360,000 compounds, 2% hits;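 also: 0% = DMSO wells and -100% = cell-free medium wells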
#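 After a 2 h attachment period, IDH1KD HT-1080 cells took pin-transferred compound for 48 h at 37 °C; ATP-based luminescence after 10 min room-temperature reagent incubation reported viability.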
# * marks the source's active call; other numbers are inactive results; i = inactive; ? = inconclusive; . = not tested or not shown; ! = a repeat was not active; [ ] = another dose, or the depositor's remark. Calls follow the shape of the dose curve; as a rule, active = well fitted curve in the direction sought with a large enough effect; inconclusive = small, poorly fitted or top-dose-only effect, or another doubt; inactive = no such curve, though single readings can be large; an effect the other way counts as inactive or inconclusive. Potency is read from the fitted curve at half-maximal effect.
SMILES,KB-3-1 cytotox,ATXN2 expr inh,ATXN viability,HT1080-NT tox,KB-V1 MDR tox,HT1080 IDH1KD tx
O=C(Nc1ccc(Cl)cn1)c1ccc(-c2cc(Cl)ccc2Cl)o1,i,-11%,?,-6%,?,12%
Cc1ccccc1CNC(=O)C1CCCN(c2nnc(-n3c(C)ccc3C)s2)C1 (stereo not given),i,2%,i,.,?,.
COc1cc(-c2coc3c(C(=O)NCc4cccc(Cl)c4)cccc23)ccc1O,i,?,?,?,?,23µM*
N#CC(=Cc1ccncc1)c1ccccc1,?,24%,?,11%,13µM*,11%
CCn1c(SCc2ccccc2F)nc(=O)c2c(C(=O)OC)cc(C3CC3)nc21,i,.,.,.,i,.
C=CCN(CC=C)S(=O)(=O)c1ccc(NC(=S)NC(=O)Cc2ccc(OC)cc2)cc1,i,-2%,i,-10%,21µM*,?
CCCCCCC[n+]1ccc(/C=C/c2c(C)[nH]c3ccccc23)c2ccccc21,8.2µM*,.,.,.,?,.
O=C1c2ccccc2C(=O)c2c1cccc2N1CCCC1,i,10%,?,-15%,15µM*,-17%
Clc1ccc2c(c1)C(C1=NCCN1)c1ccccc1CS2 (stereo not given),0.92µM*,?,?,1.2µM*,10µM*,1.5µM*
CCC(C)(C)C1CCC2(CC1)NC(=O)N(CC(=O)NCCc1c[nH]c3ccccc13)C2=O (stereo not given),?,11%,i,-2%,21µM*,-14%
O=C(CSc1nc(-c2ccco2)cc(C(F)(F)F)n1)Nc1ccc2c(c1)CCC2,i,9%,i,-28%,?,?
COc1ccc(NS(=O)(=O)c2cc(C)ccc2C)cc1,7.3µM*,-12%,i,-25%,i,?
CN(C)S(=O)(=O)c1cccc(NC(=O)CSc2nc3ccccc3n2-c2ccccc2)c1,?,-16%,i,-23%,2.3µM*,?
O=C(COc1ccccc1Br)NCCc1nc2ccccc2[nH]1,i,7%,?,4%,15µM*!,7%
Cc1oc(-c2ccccc2F)nc1CS(=O)(=O)CC(=O)NCCc1ccc(Cl)cc1,i,-6%,i,.,i,.
O=C(CNC(=O)c1cccc(S(=O)(=O)N2CCc3ccccc32)c1)Nc1ccc(F)c(F)c1F,i,45%,?,-18%,?,?
COc1cc(NC(=O)c2ccccc2-c2ccccc2)cc(OC)c1,i,-3%,i,5%,12µM*,2%
COc1ccc(C(=O)NCCCNC(=O)c2cccnc2)cc1Br,i,0%,i,?,i,10µM*
Cc1cccc(S(=O)(=O)Nc2nc3ccccc3nc2Nc2ccc3c(c2)OCO3)c1,i,-15%,i,-20%,i,-19%
CCC1CN(CCNC(=O)c2cccc(C(=O)OC)c2)Cc2cc(OC)ccc2O1 (stereo not given),.,.,i,.,.,.
CN1CCN(c2cccc(Nc3nn4c(=O)c5ccc(Br)cc5nc4s3)c2)CC1,i,.,.,.,i,.
CN1CCN(c2nc(-c3cccs3)cc(C(F)(F)F)n2)CC1,i,-19%,i,4%,16µM*,9%
NC(=O)c1cnn2c(C(F)(F)F)cc(-c3ccc(F)cc3)nc12,i,-6%,i,-10%,13µM*,0%
OCC1OC(n2cnc3c(=S)nc[nH]c32)C(O)C1O (stereo not given),0.58µM*,.,.,.,?,.
CN(CCO)C(=O)c1cn(C2CCCN(Cc3ccc4ccccc4c3)C2)nn1 (stereo not given),.,.,i,.,.,.
SMILES,KB-3-1 cytotox,ATXN2 expr inh,ATXN viability,HT1080-NT tox,KB-V1 MDR tox,HT1080 IDH1KD tx
CN(Cc1ccc(F)cc1)C(=O)c1cccc(S(=O)(=O)NCc2ccccc2)c1,i,-10%,i,-5%,i,-2%
COc1cccc(N(CC(=O)NCCSc2ccc(Cl)cc2)S(C)(=O)=O)c1,i,-8%,i,-7%,16µM*,-2%
COc1ccc2nc3oc(C(=O)N(C)c4ccc(Cl)cc4)cc3cc2c1,i,8%,i,.,i,.
C=CCNC(=O)C(=O)NCCOc1ccccc1Cl,7.3µM*,5%,i,?,i,?
CCOC(=O)N1CCN(C(=O)CN(c2cccc(C)c2)S(=O)(=O)c2ccccc2)CC1,i,4%,i,11%,2.9µM*,9%
CCOc1ccc(CCNC(=O)Cn2nnc(-c3ccccc3Cl)n2)cc1OCC,i,-5%,i,.,i,.
COc1ccccc1CNC(=O)C1CC2Cn3c(nc4cc(C)c(C)cc43)C2N1C (stereo not given),13µM*,0%,i,-9%,i,-4%
CN(C)c1ccc(CN(C(=O)COc2ccc(Br)cc2)C2CCS(=O)(=O)C2)cc1 (stereo not given),i,-1%,i,-5%,8.2µM*,-22%
COc1ccccc1N1CCN(C(=O)CSc2nc(-c3ccc(C(C)C)cc3)no2)CC1,i,-17%,?,.,i,.
COc1cc(NC(=O)Cn2ncc3c([nH]c4ccc(C)cc43)c2=O)cc(OC)c1OC,i,9%,i,.,i,.
CC(C)(C)c1cc(C(C)(C)C)c(NC(=O)c2c[nH]c3ccccc3c2=O)cc1O,.,8%,.,.,.,.
O=C(O)C1CCN(C(=O)CSc2nc3ccccc3s2)CC1,i,8%,i,9%,i,-2%
CCNc1c2c3c(cccc3n(C)c1=O)C(=O)c1ccccc1-2,?,-3%,?,5%,1.2µM*,5%
COc1cc(OC)c(OC)cc1CNCCCSc1nnnn1C,i,-6%,i,.,?,.
Cc1ccc(-n2c(SCC3CCCCO3)nnc2-c2ccco2)cc1 (stereo not given),?,-3%,i,-19%,21µM*,?
Cc1cc(C(C)(C)C)oc1C(=O)N(CC(=O)NC1CCCC1)c1cccc(C(F)(F)F)c1,i,?,?,?,?,?
Cc1ccc(C2CC(c3ccco3)=NN2S(C)(=O)=O)cc1 (stereo not given),i,24%,i,16%,i,24%
COc1cc(C2c3cc4c(cc3OC(NNC(N)=S)C2C)OCO4)cc(OC)c1OC (stereo not given),1µM*,4%,?,1.8µM*,?,?
COc1cccc(-n2c(=O)c3sc4ccccc4c3n(CC(=O)Nc3ccc(F)cc3F)c2=O)c1,i,-27%,?,.,i,.
Cc1ccccc1OCc1ccc(-c2nc(C#N)c(NCc3cccnc3)o2)o1,?,32µM*,?,.,?,.
